Assay outcomes: PubChem BioAssay, several laboratories
Rows were chosen to be rich in hits. Some 32% of all compounds tested hit in one or more screens of this group.
CYP2C19 activ = activators of human cytochrome P450 2C19 | P33261 | recombinant CYP2C19, luciferin-H EGE luminescence; active compounds read high; 0 = fully inhibited enzyme, 1 = untreated enzyme | activation factor at 5 µM | 96,000 tested, under 10 active;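 active means activation factor of at least 2 at 5 µM in the primary screen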;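 further: 0 = wells with 2.5 mM tranylcypromine and 1 = vehicle-only wells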
Target sequence (P33261 whole entry, looked up): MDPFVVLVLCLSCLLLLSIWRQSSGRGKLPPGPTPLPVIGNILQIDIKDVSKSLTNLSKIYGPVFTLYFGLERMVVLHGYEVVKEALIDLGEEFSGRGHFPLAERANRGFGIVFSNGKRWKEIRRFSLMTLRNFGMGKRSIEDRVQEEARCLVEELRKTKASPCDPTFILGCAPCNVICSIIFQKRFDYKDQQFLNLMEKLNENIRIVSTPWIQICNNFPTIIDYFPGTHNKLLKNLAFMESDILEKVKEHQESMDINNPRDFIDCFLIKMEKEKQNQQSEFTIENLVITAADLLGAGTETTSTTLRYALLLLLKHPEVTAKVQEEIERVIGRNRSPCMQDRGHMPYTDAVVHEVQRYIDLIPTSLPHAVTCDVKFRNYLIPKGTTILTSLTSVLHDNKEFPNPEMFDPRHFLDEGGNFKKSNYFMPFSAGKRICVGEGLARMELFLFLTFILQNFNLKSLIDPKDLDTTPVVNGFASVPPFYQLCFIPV
CYP2C9 inh = blocks human cytochrome P450 2C9. P11712. CYP2C9 Supersomes, luciferin-H conversion, luminescence. inhibition, % at 5 µM. actives 20% (n = 96,000);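 active means blocking of liver enzyme CYP2C9 beyond about 50% at 5 µM, limit read from the data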
CYP2C19 inh = human CYP2C19 inhibition. CYP2C19 Supersomes, luciferin-H EGE luminescence, 30 min. inhibition, % at 5 µM. actives 21% (n = 96,000). AID 778;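 active means CYP2C19 inhibition above a set limit at 5 µM in the primary screen, cut at about 50% in these data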;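 further: plate controls were negative control wells for no effect and 2.5 mM tranylcypromine positive control for full effect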
PostGolgi ctrl = growth of the yeast control strain, post-Golgi counter-screen; inhibition, % at 10 µM; efflux-deficient yeast background strain, growth absorbance A615, 16 h; actives 5% (n = 98,000)
PostGolgi yeast = growth inhibition of a yeast mutant, post-Golgi transport screen; post-Golgi transport phenotypic cell assay; inhibition, % at 10 µM; actives 0.9% (n = 98,000); AID 739;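 further: yeast cells grown in 1536-well plates; yeast grown about 18 h at 30C before absorbance read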
CYP2C9 act = CYP2C9 (human) activation; recombinant CYP2C9, luciferin-H conversion, luminescence; active compounds read high; factor 1 = untreated enzyme, 0 = blocked; activation factor at 5 µM; AID 1024; actives 1.4% (n = 96,000);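 active means activation factor of 2 or more for CYP2C9 at a 5 µM dose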;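 further: 0 = sulfaphenazole-blocked wells and 1 = vehicle-only wells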
Numbers without * were called inactive. Unless noted, no stated cut-off is given here; in the data, active means inhibition above about 30%; inactive means the rest.

How did CCCn1nnnc1SCC(=O)Nc1cccc(NC(=O)c2ccco2)c1 do in these assays?
CYP2C19 activ: 0.2; CYP2C9 inh: 60*; CYP2C19 inh: 75*; PostGolgi ctrl: 5; PostGolgi yeast: -7; CYP2C9 act: 0.4

Results for CC(=O)OCc1c(C(F)(F)F)nn(C)c1Oc1cccc(C(F)(F)F)c1 ?
CYP2C19 activ: 0.3; CYP2C9 inh: 37; CYP2C19 inh: 74*; PostGolgi ctrl: 0; PostGolgi yeast: 0; CYP2C9 act: 0.6

Results for COC(=O)C1CCN(c2cc(=O)n(-c3ccc(OC)cc3)c(=O)[nH]2)CC1 ?
CYP2C19 activ: 1.2; CYP2C9 inh: -26; CYP2C19 inh: -23; PostGolgi ctrl: -3; PostGolgi yeast: -1; CYP2C9 act: 1.3

Results for Cc1onc(-c2ccccc2Cl)c1C(=O)Nc1nnc(-c2ccc(Cl)cc2Cl)s1 ?
CYP2C19 activ: 1; CYP2C9 inh: 66*; CYP2C19 inh: 4; PostGolgi ctrl: -1; PostGolgi yeast: -4; CYP2C9 act: 0.3

Results for NC(=O)c1c(NC(NC(=O)c2ccco2)(C(F)(F)F)C(F)(F)F)sc2c1CCCC2 ?
CYP2C19 activ: 0.8; CYP2C9 inh: 21; CYP2C19 inh: 20; PostGolgi ctrl: 3; PostGolgi yeast: -5; CYP2C9 act: 0.8

How did COc1ccc(C(=O)Nc2ccc(S(=O)(=O)NCc3ccco3)cc2)cc1OC do in these assays?
CYP2C19 activ: 1; CYP2C9 inh: -5; CYP2C19 inh: -4; PostGolgi ctrl: 33*; PostGolgi yeast: -5; CYP2C9 act: 1.1

What do the screens show for `O=C(Oc1ccc2ccccc2c1)c1ccccc1`?
CYP2C19 activ: 1; CYP2C9 inh: 14; CYP2C19 inh: -3; PostGolgi ctrl: 1; PostGolgi yeast: 8; CYP2C9 act: 0.9

What do the screens show for `CCn1c(SC/C=C/c2ccccc2)nnc1-c1cccs1`?
CYP2C19 activ: 0; CYP2C9 inh: 82*; CYP2C19 inh: 99*; PostGolgi ctrl: 30; PostGolgi yeast: 1; CYP2C9 act: 0.2

How did Cc1ccc([N+](=O)[O-])cc1NC(=S)NC(=O)CC(C)(C)C do in these assays?
CYP2C19 activ: 0.7; CYP2C9 inh: 85*; CYP2C19 inh: 27; PostGolgi ctrl: 19; PostGolgi yeast: 1; CYP2C9 act: 0.2

Results for CC(/C=N/n1c(C2CCCCC2)n[nH]c1=S)=C\c1ccccc1 ?
CYP2C19 activ: 0.6; CYP2C9 inh: 61*; CYP2C19 inh: 38; PostGolgi ctrl: 44*; PostGolgi yeast: 4; CYP2C9 act: 0.4

Results for N#Cc1nc(COc2ccc(Br)cc2)oc1N1CCN(Cc2ccccc2)CC1 ?
CYP2C19 activ: 0.8; CYP2C9 inh: 56*; CYP2C19 inh: 17; PostGolgi ctrl: 20; PostGolgi yeast: 0; CYP2C9 act: 0.4

How did O=C(C1=COCCO1)N1CCN(S(=O)(=O)c2cccc(Cl)c2Cl)CC1 do in these assays?
CYP2C19 activ: 0.7; CYP2C9 inh: 17; CYP2C19 inh: 25; PostGolgi ctrl: 12; PostGolgi yeast: -9; CYP2C9 act: 0.8

What do the screens show for `CC12CCC(C(=O)N(c3ccccn3)c3ccccn3)(OC1=O)C2(C)C` (configuration not stated)?
CYP2C19 activ: 1; CYP2C9 inh: -8; CYP2C19 inh: 2; PostGolgi ctrl: 9; PostGolgi yeast: -6; CYP2C9 act: 1.1

What do the screens show for `O=C(CNC(=O)c1ccc(Cl)cc1Cl)OCC(=O)c1ccc2c(c1)OCCO2`?
CYP2C19 activ: 0.7; CYP2C9 inh: -75; CYP2C19 inh: 31; PostGolgi ctrl: 9; PostGolgi yeast: 2; CYP2C9 act: 1.8

Results for COC(=O)c1cc(-c2c(C)oc3cc(O)ccc3c2=O)c(C)o1 ?
PostGolgi ctrl: 8; PostGolgi yeast: -1

What do the screens show for `CCn1c(O)c(C=NCc2cccs2)c(=O)n(CC)c1=S`?
CYP2C19 activ: 0.7; CYP2C9 inh: 83*; CYP2C19 inh: 34; PostGolgi ctrl: 57*; PostGolgi yeast: 18; CYP2C9 act: 0.2
